In PubChem BioAssay AID504423 (Broad Institute, 2011):
Several values for one entry are separate records, joined by “and”; a condition that tells them apart may be missing. Equal entries are not always repeated. Out of some 340,000 compounds screened, about 260 (0.076%) were called active. This is one part of a sample in which actives are shown more often than they occur. A number with no mark means an inactive call.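 How the source made its calls: active means highest replicate inhibition at or above 60% at 9 µM, even if other replicates fall short; inactive means all replicates below 60% inhibition.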

These compounds were tested on Kaposi's sarcoma herpesvirus LANA C-terminal domain (residues 932-1162) DNA binding (assay: inhibitors of KSHV C-LANA binding to DNA, primary screen, biochemical, fluorescence polarization, FAM-LBS DNA, MBP-C-LANA, single point (AID 504423;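 further: 0% = neutral control wells and 100% = 4 µM acridine orange control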)). Conditions: at 9 µM, stronger effect = higher value.

Row | Compound | inhibition
1 | CCOc1cc(C(=O)Nc2c(C)ccc3nsnc23)cc(OCC)c1OCC | -1.85%
2 | O=C(C1CCN(S(=O)(=O)c2ccc(Br)s2)CC1)N1CCN(C2CCCCC2)CC1 | -0.326%
3 | COc1ccccc1-c1c(C#N)c(N)nc2c1CCC2 | 1.17%
4 | CN(CCOc1ccc(CC2SC(=O)NC2=O)cc1)c1ccccn1 (stereo not given) | 14.3% and -2.59%
5 | COc1ccc(NS(=O)(=O)c2ccc(C)c(C(=O)N(C)Cc3ccc(OC)cc3OC)c2)cc1 | 28.6%
6 | O=C(NCc1ccncc1)c1cccc(NS(=O)(=O)c2ccc(F)c(F)c2)c1 | -0.916%
7 | Cc1ccccc1CN1C[C@@H]2C[C@@H](c3cn(C)nc3-c3ccccc3)N3CCC[C@@]23C1=O | -1.95%
8 | CC(=O)Nc1ccc(SCC(=O)Nc2ccccc2Oc2ccccc2)cc1 | 1.36%
9 | c1ccc2c(NC3C4CC5CC(C4)CC3C5)nc(N3CCOCC3)nc2c1 (stereo not given) | 0.795%
10 | O=C(COC(=O)COc1cccc(F)c1)NCC1CCCCC1 | -1.07%
11 | COc1ccccc1N1CCN(Cc2ccc(OC)c3ccccc23)CC1 | -3.69%
12 | Clc1ccc(-c2nnc(-c3ccccc3)nc2N2CCSCC2)cc1 | -0.189%
13 | O=C(Nc1ccc2sc3ccccc3c(=O)c2c1)c1ccccc1Cl | -0.526%
14 | COc1cccc2c1CCC(NC(C)=O)C2=O (stereo not given) | -1.29%
15 | CSc1ccc(S(=O)(=O)NCC(=O)OCC(=O)NC2(C#N)CCCCC2)cc1[N+](=O)[O-] | -0.312%
16 | CCCCN(CCCC)CCCNC(=O)CN1C(=O)COc2ccc(S(=O)(=O)N3CCC(C)CC3)cc21 | 0.15%
17 | Cc1cc(Br)ccc1NC(=O)CN(C)C(=O)CN1C(=O)NC2(CCCC2)C1=O | 0.321%
18 | CCC1C(=O)NCCN1C(=O)c1ccc2nc(Cc3ccc(OC)cc3)oc2c1 (stereo not given) | -0.899%
19 | CCN(CC)P(=O)(/C(Cl)=C\Nc1c(C)n(C)n(-c2ccccc2)c1=O)N(CC)CC | -1.51%
20 | COc1ccc(-c2c(C)nn3c(N4CCC(C(=O)N5CCCCC5)CC4)cc(C)nc23)cc1OC | -1.26%
21 | O=C(NCCCc1ccccc1)C(=O)c1c[nH]c2ccccc12 | 1.71%
22 | Cc1ccccc1OCC(=O)NNC(=O)c1cc(S(=O)(=O)N(C)C)ccc1N1CCCC1 | -0.594%
23 | O=C(NC(=S)N1CCCCC1c1cccnc1)c1ccccc1 (stereo not given) | 1.24%
24 | Cc1cc(C#N)c(SCC(N)=O)nc1-c1ccc(F)cc1 | -0.398%

Row | Compound | inhibition
25 | O=C1C=C(c2cccc(Cl)c2O)C[C@@H](c2ccc(F)cc2)C1 | 0.749%
26 | CCCN(C(=O)COC(=O)CNS(=O)(=O)c1ccc(NC(C)=O)cc1)C1CCS(=O)(=O)C1 (stereo not given) | -0.76%
27 | Oc1ccc2ccc3cccc[n+]3c2c1 | 141% (active)
28 | CCC1OC(c2ccc([N+](=O)[O-])cc2)=Nc2ccccc21 (stereo not given) | 1.55%
29 | O=C(c1ccc(=O)oc1)N1CCC(C(O)(c2ccccc2)c2ccccc2)CC1 | 1.16%
30 | COc1ccc([C@@H]2[C@@H]3C(=O)N(C(C)(C)C)C(=O)[C@@H]3[C@]3(Cc4ccccc4)C(=O)N(c4cccc(Br)c4)C(=O)N23)cc1 | 0.113%
31 | CCC(C)(C)NC(=O)C(c1ccccn1)N(C(=O)c1csnn1)c1ccccc1 (stereo not given) | -0.461%
32 | O=C(c1ccccc1)N1CCC(CC2CC(c3ccc(Cl)cc3)=NO2)(C(=O)NCC2CCCCC2)CC1 (stereo not given) | 2.87%
33 | C(=N/N1CCN(c2ccccc2)CC1)/c1cccs1 | -0.282%
34 | CCN(CC)C(=O)[C@H]1C[C@H](CC(=O)NCC23CC4CC(CC(C4)C2)C3)C(=O)N2CCc3c([nH]c4cc(CCC(=O)N(C)C)ccc34)[C@]12C | -1.63%
35 | O=c1ccc2c(-c3ccccc3S(=O)(=O)O)c3ccc(O)c(O)c3oc-2c1O | 101% (active)
36 | CC1CCN(C(=O)c2ccccc2NC(=O)Cc2ccccc2)CC1 | 2.17%
37 | COc1cc(/C=C(\C#N)C(=O)Nc2ccc3ccccc3c2)c([N+](=O)[O-])cc1OC | -1.48%
38 | CCOc1ccc(NC(=O)c2cccc3c2C(=O)N(CC2CCCO2)C3)cc1 (stereo not given) | -0.819%
39 | CCCCn1nc(C(=O)Nc2ccc(S(=O)(=O)Nc3ncccn3)cc2)c2ccccc2c1=O | 4.67%
40 | COc1ccc(/C(=N\O)c2nccc3cc(OC)c(OC)cc23)cc1OC | 0.0523%
41 | O=C(CNCc1ccc(Cl)cc1)Nc1cccc(C(=O)O)c1 | 0.621%
42 | COC(=O)c1c(C)oc(C)c1S(=O)(=O)Nc1ccc(C(C)C)cc1 | -0.597%
43 | O=C(CN1CCSCC1)N/N=C/c1ccc(F)cc1F | -0.674%
44 | Cc1cc(C)c(NC(=O)CN2CCCCCC2)c(C)c1 | 1.26%
45 | Cc1cc(C)c(S(=O)(=O)c2ccc(F)cc2C)c(=O)[nH]1 | -0.026%
46 | COCCNC(=O)C1CCN(S(=O)(=O)c2ccc3c(c2)OCCO3)CC1 | -0.000473%
47 | COC(=O)c1ccc([C@@H](O)[C@H](C)C(=O)CC(=O)OC(C)(C)C)cc1 | 2.15%
48 | O=C(c1ccc(F)cc1)C1CCN(Cc2cn[nH]c2-c2ccccc2)CC1 | 1.59%

Row | Compound | inhibition
49 | COc1cccc(N2CC(NS(=O)(=O)c3ccc(Cl)cc3)CC2=O)c1 (stereo not given) | -1.06%
50 | COCCCNC(=O)C1CC(=O)N(c2ccc(C)cc2)C1 (stereo not given) | 0.062%
51 | O=C(C[n+]1cc(Br)cc2ccccc21)c1ccc(F)cc1 | 4%
52 | CC(Oc1cccc(Cl)c1)C(=O)NC1CC(C)(C)NC(C)(C)C1 (stereo not given) | -1.58%
53 | CCN(CC(=O)NC(C)C)C(=O)CCNC(=O)c1ccc(Cl)cc1 | -0.0284%
54 | COCCCN(C(=O)Cn1ncc2c(=O)oc3ccc(C)cc3c21)C(C)c1ccncc1 (stereo not given) | 1.23%
55 | CC(OC(=O)/C=C/c1ccccc1)C(=O)Nc1ccc(C(N)=O)cc1 (stereo not given) | 2.44%
56 | COc1cccc(-c2nc3n(n2)C(c2ccccc2Cl)C(C(N)=O)=C(C)N3)c1 (stereo not given) | -1.68%
57 | CCOc1cc(C(=O)OCC(=O)Nc2cccc(C)c2)ccc1OCC(=O)N1CCOCC1 | 0.789%
58 | COC(=O)C[n+]1cccc2ccccc21 | 70.1% (active)
59 | CCCN(CC(=O)Nc1ccccc1C)C(=O)c1ccc(OCC(=O)N2CCOCC2)c(OCC)c1 | 0.13%
60 | COc1cccc2c1C(=O)c1c(O)c3c(c(O)c1C2=O)CC(O)(C(C)=NNC(=O)c1ccc(Cl)c(Cl)c1)CC3OC1CC(N)C(O)C(C)O1 (stereo not given) | 102% (active)
61 | Cc1c(N=Nc2ccc(N(C)C)cc2)c(=O)n(-c2ccccc2)n1C | -5.21%
62 | CSc1nc(-c2ccccc2)nc(C(Cl)Cl)n1 | 1.16%
63 | COC1=C/C(=C/c2c(N)n3nc(CC(=O)N4CCOCC4)sc3nc2=O)C=CC1=O | 32.7%
64 | COc1ccc(C2C(C#N)=C(N)Oc3cc(N)ccc32)cc1OC (stereo not given) | -0.0442%
65 | Cc1ccc(S(=O)(=O)n2oc(=O)c(C3CCCCC3)c2N)cc1 | -3.57%
66 | CC(C)Cn1c(=O)c2ccccc2n2c(CCC(=O)NCc3ccccn3)nnc12 | -0.283%
67 | CC(=O)Nc1ccc(S(=O)(=O)N(C)CC(=O)NCCC2=CCCCC2)cc1 | 0.609%
68 | Oc1ccc(-c2nc3ccccc3nc2-c2ccc(O)cc2O)c(O)c1 | 2.95%
69 | CCOC(=O)c1cc(C(=O)Nc2ccc(S(=O)(=O)Nc3ccc(OC)cc3)cc2)nn1C | -1.57%
70 | O=C1CCCc2c1[nH]c1ccc(Br)cc21 | -0.926%
